# Hits are enriched below; roughly 4.1% of the tested compounds scored in any of these assays.
# ssDAF12 agonist – activates DAF-12 receptor from parasite S. stercoralis; HEK293 ssDAF-12/GRIP1 lit1-tk-luc reporter, luminescence; % of 3 µM dafachronic acid response; activation, % at 6.8 µM; actives 1% (n = 370,000); AID 652126;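 active means activation above the mean over all tested compounds plus 3 SD, cut at about 0.9% in these data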;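 further: 0% = DMSO-only wells and 100% = 3 µM delta7-dafachronic acid wells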
# hcDAF-12 act – activates DAF-12 receptor from parasite H. contortus. activation, % at 6.8 µM. actives 1.4% (n = 370,000). HEK293 hcDAF-12 lit1-tk-luc reporter, luminescence; 0% DMSO, 100% Δ7-dafachronic acid;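 active means activation above the mean of all tested compounds plus 3 SD, cut at about 5.5% in these data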;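 further: 100% = response to 3 µM Δ7-dafachronic acid high control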
# hgDAF-12 ag – agonists of H. glycines DAF-12 nuclear receptor; actives 1.8% (n = 370,000); HEK293 GAL4-hgDAF12 UAS-luciferase reporter, agonist luminescence; normalized to butyrate control; activation, % at 6.8 µM;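 active means activation above a cutoff set at the mean of all screened compounds plus 3 SD, cut at about 10% in these data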;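 further: 0% = DMSO wells and 100% = sodium butyrate wells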
# DAX1 inh-1 – NR0B1 (DAX1) inhibition | HEK293 Gal4-DAX1 luciferase reporter, luminescence | inhibition, % at 6.75 µM | actives 0.99% (n = 340,000) | AID 504766;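 active means inhibition above the mean over all tested compounds plus 3 SD, cut at about 4.2% in these data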;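 further: 0% = DAX1-transfected cells with DMSO and 100% = empty-vector control cells with DMSO; inhibition shows as a rise in luminescence from relieved DAX1 repression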
# Target sequence (P51843 207-470 limits assumed): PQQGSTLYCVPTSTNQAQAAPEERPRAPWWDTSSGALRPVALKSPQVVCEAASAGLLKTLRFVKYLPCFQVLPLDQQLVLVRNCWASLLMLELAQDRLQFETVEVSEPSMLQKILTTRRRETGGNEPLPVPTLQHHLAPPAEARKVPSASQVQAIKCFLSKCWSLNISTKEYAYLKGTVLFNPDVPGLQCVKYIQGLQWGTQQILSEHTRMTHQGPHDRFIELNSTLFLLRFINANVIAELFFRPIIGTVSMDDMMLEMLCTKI
# DAX1 inh-2 – inhibitors of DAX1 repression of SF-1 activated StAR promoter. HEK293T StAR-luciferase reporter, SF-1/DAX-1 repression relief. inhibition, % at 6.8 µM. actives 1.1% (n = 370,000). AID 652010;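 active means inhibition above the mean over all tested compounds plus 3 SD, cut at about 3.6% in these data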;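 further: 0% = DAX-1 cells with DMSO and 100% = cells lacking DAX-1 with DMSO; higher inhibition means more luminescence from relief of DAX-1 repression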
# LXRb hcDAF ctr – LXR-beta agonism as hcDAF-12 counter-screen; AID 743027; 3,400 tested, under 10 active; shares compounds with hcDAF-12 act; activation, % at 6.8 µM; HEK293 Gal4-LXR tk-luc reporter, luminescence, 24 h; normalized: DMSO 0%, positive control 100%;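 active means mean percent activation of the reporter above a cutoff set as the average over tested compounds plus their standard deviation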
# hcDAF12 conf – confirmation of H. contortus DAF-12 agonists | shares compounds with hcDAF-12 act | HEK293 hcDAF-12 lit1-tk-luc reporter, luminescence; % of Δ7-dafachronic acid response | activation, % at 6.8 µM | actives 61% (n = 3,400);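 active means mean activation across triplicate tests above the threshold derived from the earlier primary screen, cut at about 5.5% in these data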;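 further: 0% = DMSO only wells and 100% = 3 µM Δ7-dafachronic acid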
# An asterisk follows results filed as active; nt = no result shown.
SMILES,ssDAF12 agonist,hcDAF-12 act,hgDAF-12 ag,DAX1 inh-1,DAX1 inh-2,LXRb hcDAF ctr,hcDAF12 conf
Cc1cccc(-c2noc(-c3ccc(Cl)cc3[N+](=O)[O-])n2)c1,-0.5,8.9*,12.6*,1.9,1.7,1.8,7.7*
CCCOc1ccc(CN(CCO)CCO)cc1[N+](=O)[O-],0.1,7.3*,1.9,0.9,0.7,-0.3,3.9
Cc1oc(-c2nc3ccccc3n2C)cc1C(=O)c1ccccc1,1.2*,10.6*,9.2,-1.8,3.0,1.8,13.4*
Cc1[nH]c2ccccc2c1/C=N/Nc1cccc(C(=O)O)c1,0.9*,11.3*,12.5*,-2.7,1.3,1.1,12.6*
O=C(C(=O)N1CCN(S(=O)(=O)c2ccc(F)cc2)CC1)c1cccc(C(F)(F)F)c1,-0.9,-1.9,0.3,nt,-0.7,nt,nt
O=C(Nc1ccc(Cl)cc1)c1csc(-c2ccccc2)n1,-1.8,0.6,1.3,1.0,0.3,nt,nt
Cc1ccc(Nc2nc(=O)c3cccnc3s2)cc1,1.3*,11.1*,9.2,1.0,1.6,0.8,9.3*
CCC[C@@H](/C=C/C(=O)OC(C)(C)C)Sc1ccccc1OC,-0.4,0.4,-1.8,nt,-0.4,nt,nt
COc1ccccc1OCCOc1ccc(/C=C2/C(=N)N3OC(C)=CC3=NC2=O)cc1OC,-1.1,7.3*,5.1,-1.0,-1.1,-0.7,-3.3
Cc1ccc(N=Nc2[nH]c3ccccc3c2O)cc1,0.7,9.5*,13.2*,2.6,2.5,0.8,11.9*
Fc1ccc(OCc2nnc(-c3ccccc3Br)o2)c(Cl)c1,-0.3,7.1*,10.8*,0.7,1.4,0.6,3.3
Cc1ccc(O)c(-c2cc(-c3ccc(F)cc3)no2)c1,4.0*,18.6*,19.6*,7.7*,2.9,1.9,18.1*
CC1(C)CC(=O)c2ccc(OCc3ccc([N+](=O)[O-])cc3)cc2O1,1.2*,17.0*,10.2,nt,1.8,0.7,10.7*
C/C(=N\NC(=O)c1cc(O)ccc1O)c1cccc(NC(=O)c2ccc(Cl)cc2)c1,-1.0,-0.7,5.8,0.8,3.0,nt,nt
Cc1ccc(OCCNC(=O)c2ccc(COc3ccccc3)o2)cc1,-0.4,-2.2,0.0,1.2,2.0,nt,nt
CCC[C@H]1[C@@H](NC(=O)c2cccnc2)CC[C@@]23CCCN2C(=O)CCC[C@@H]13,-2.2,-1.1,0.8,nt,nt,nt,nt
Cc1ccc(NC(=O)C/C(N)=N/OC(=O)Nc2ccc(C)c(Cl)c2)cc1,-1.3,0.8,7.6,0.4,1.7,nt,nt
Cc1ccc2nc(N3C(=O)CNC3=S)sc2c1,-0.3,3.9,5.6,nt,2.0,nt,nt
O=C(Nc1cccc(-c2nnc(-c3ccccc3)o2)c1)C1CC1,-1.7,-2.7,4.4,-1.2,-0.4,nt,nt
Clc1ccc2oc(-c3ccccn3)nc2c1,1.8*,7.6*,10.2,2.0,2.0,1.2,9.0*
Cc1cccc(C)c1NC(=O)C(c1ccccc1)n1c(=O)c(-c2cc3ccccc3[nH]2)nc2ccccc21 (stereo not given),0.2,2.8,0.9,nt,0.5,nt,nt
COc1ccc(-c2cc(NC(=O)Cc3c[nH]c4ccccc34)ccc2Nc2cccnc2)cc1F,-1.0,-1.5,-1.8,nt,-1.6,nt,nt
COc1cc(/C=N/NC(=O)c2nnn(-c3nonc3N)c2C(C)C)ccc1O,-1.5,6.7*,12.4*,-0.1,-0.4,-0.4,1.1
CC(=O)c1ccc(OCc2cc(C(=O)N3CC[C@@H]4CCCC[C@H]4C3)no2)cc1,0.1,1.5,10.0,1.2,1.2,nt,nt
Clc1cccc(Nc2nc(-c3cccnc3)cs2)c1,1.8*,8.9*,11.3*,5.4*,0.6,0.8,10.7*
SMILES,ssDAF12 agonist,hcDAF-12 act,hgDAF-12 ag,DAX1 inh-1,DAX1 inh-2,LXRb hcDAF ctr,hcDAF12 conf
Nc1ccc(C#Cc2ccc3oc4ccccc4c(=O)c3c2)cc1,-1.7,-1.2,4.7,-2.2,-0.4,nt,nt
COc1ccc(/C(C)=N/Nc2nc3ccccc3nc2C)cc1OC,-0.2,8.4*,9.0,5.1*,1.5,0.0,-0.1
O=C(CNc1cccc2ccccc12)c1ccc([N+](=O)[O-])cc1,0.1,6.8*,-2.5,-0.4,-0.4,-0.1,1.5
O=C(CSc1nnc2ccccn12)c1ccc2c(c1)OCCO2,0.2,6.6*,8.7,3.4,3.8*,0.8,4.1
O=c1oc2c(O)cccc2cc1-c1nc2ccccc2[nH]1,0.1,8.1*,9.1,-1.0,1.8,1.0,2.6
CCOC(=O)C1=C(C(=O)OCC)C2N(Cc3ccc(C#N)cc3)c3ccccc3[C@@]23C[C@@H](C(=O)OC)N(S(=O)(=O)c2ccccc2)C3=N1 (stereo not given in full),-1.2,0.9,1.6,nt,-0.8,nt,nt
CC1(C)CC(=O)C=C(c2ccccc2-c2ccc3c(c2)OCO3)C1=O,-1.2,-0.1,0.2,nt,-0.7,nt,nt
COC(=O)c1ccc(CSc2nnc(C)n2N)o1,-0.5,14.9*,0.3,1.0,0.0,-0.2,-1.4
O=C(NCc1ccccc1)[C@@H]1CCCN1C(=O)[C@H]1CCCN1C(=O)c1ccccc1Cl,-0.5,-0.5,0.7,nt,0.6,nt,nt
O=C(NC1=NCCS1)c1sc2cc(F)ccc2c1Cl,1.3*,9.4*,11.1*,2.8,2.1,1.5,15.3*
CC(=O)N[C@H](Cc1c[nH]c2ccccc12)C(=O)O,-0.3,8.2*,0.8,-0.7,-0.1,-0.4,-0.3
CCOC(=O)N1CCN(C(=O)c2cc(COc3ccc(F)cc3F)on2)CC1,-0.6,-1.0,2.5,-0.5,0.6,nt,nt
O=C(CSc1nnc(Nc2ccccc2F)s1)c1cc2ccccc2o1,-0.1,7.8*,1.9,0.1,-0.2,0.0,2.8
Cc1ccc(OCc2ccc(C(=O)Nc3nccs3)o2)cc1,-1.0,0.1,3.6,-1.5,0.2,nt,nt
CCOC(=O)C(C)(C)Sc1nc2c(cnn2-c2ccc(C)cc2)c(=O)[nH]1,-1.1,8.8*,1.7,-0.4,0.0,-0.4,0.4
CSCCCNC(=O)CN1C(=O)C2CCCCN2C(=O)c2ccccc21 (stereo not given),-0.7,-0.1,-1.9,nt,0.5,nt,nt
COc1ccc(C2CC(c3cccs3)=Nc3ccccc3S2)cc1 (stereo not given),0.3,8.6*,7.8,2.4,0.5,0.2,4.0
COc1ccc(Cl)cc1NC(=O)COC(=O)c1ccc(Cl)nc1,0.6,6.7*,5.4,-0.3,-0.4,-0.2,2.0
O=C(CN1CCN(Cc2ccccc2Cl)CC1)N/N=C\c1ccccc1F,-1.5,1.6,2.8,nt,0.0,nt,nt

# Assay outcomes deposited in PubChem by The Scripps Research Institute Molecular Screening Center.
